Results on nine compounds are retold here after PubChem BioAssay (NCI).

Test systems include SR leukemia; RPMI-8226 leukemia; OVCAR-8 ovarian; OVCAR-5 ovarian; SK-OV-3 ovarian; IGROV1 ovarian; HS 578T breast; NCI/ADR-RES ovarian; T-47D breast; BT-549 breast; MDA-MB-435 melanoma; SW-620 colon; MCF7 breast; HCT-116 colon; HCC-2998 colon; KM12 colon; OVCAR-4 ovarian; OVCAR-3 ovarian.
What all share (assay): NCI-60 one-dose screen, 48 h (100 = growth as untreated, 0 = no growth, -100 = all killed)
Conditions in all cases: 10 µM unless noted

About 83,000 compounds went through this panel and 20% of them were active in at least one assay; those are over-represented in the sample as a whole.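 Note: values are percent growth. 100 is the growth of untreated cells, values between 100 and 0 indicate rising inhibition; between -100 and 0 indicates cell death.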 A number with no mark means an inactive call. The source made the active and inactive calls. The calls were made as follows: active = growth percent below 10; inactive = the rest.

With `COc1ccc(-c2cc(-c3ccc(N(C)C)cc3)n3c(n2)nc2ccccc23)cc1`, the growth was 50.8% with SR leukemia; 23.1% in the test on RPMI-8226 leukemia; 39.8% in the test with OVCAR-8 ovarian; 95.5% with OVCAR-5 ovarian; 55.5% with SK-OV-3 ovarian; 77.6% in the test on IGROV1 ovarian. The growth with HS 578T breast is 82.4%; in the test on NCI/ADR-RES ovarian, 59.5%; in the test with T-47D breast, 2.27% (active); with BT-549 breast, 40.1%; in the test on MDA-MB-435 melanoma, 74.3%; in the test on SW-620 colon it was 76.9%. Further, the growth with MCF7 breast was 40.7%; in the test on HCT-116 colon it was 15.8%; with HCC-2998 colon it was 84.2%; in the test on KM12 colon it was 62.3%.
As to `O=[N+]([O-])c1ccc(NC(=S)NNC(=S)Nc2ccc(F)cc2)cc1`, the growth in the test with SR leukemia is 91%; in the test on RPMI-8226 leukemia, 85.6%; in the test with OVCAR-8 ovarian, 91.7%; with OVCAR-5 ovarian, 89.9%; in the test on OVCAR-4 ovarian, 95.7%; in the test on SK-OV-3 ovarian it was 116%. Also, the growth in the test on IGROV1 ovarian was 83.5%; in the test on HS 578T breast it was 102%; with T-47D breast, 74.1%; in the test with BT-549 breast, 97.1%; with MDA-MB-435 melanoma it was 91%; with SW-620 colon, 91.5%. Besides, the growth in the test on MCF7 breast is 82%; in the test with HCT-116 colon, 83.7%; in the test on HCC-2998 colon, 85.5%; with KM12 colon, 80.4%.
Regarding `C#Cc1nc(/C=C\CCCCCCC(=O)NO)cs1`, the growth with SR leukemia was -19.7% (active); in the test on RPMI-8226 leukemia, -1.07% (active); in the test with OVCAR-8 ovarian, 40.9%; in the test with OVCAR-5 ovarian, 45.7%; with SK-OV-3 ovarian it was 91.6%; in the test with IGROV1 ovarian, -68.2% (active). The growth in the test with HS 578T breast was 64.9%; with NCI/ADR-RES ovarian it was 13.1%; in the test with T-47D breast it was 42.3%; in the test with BT-549 breast, 87.5%; with MDA-MB-435 melanoma it was 45.9%; in the test on SW-620 colon, 23.9%. Besides, the growth was 35.2% in the test on MCF7 breast, 20.5% in the test with HCT-116 colon, 98.8% with HCC-2998 colon and 41.2% with KM12 colon.
For the compound `O=S(=O)(Oc1ccc(-c2cn3ccoc3n2)cc1)C1CCCCC1`, the growth in the test on SR leukemia was 85.6%; with RPMI-8226 leukemia it was 93.3%; in the test with OVCAR-8 ovarian, 100%; in the test with OVCAR-5 ovarian it was 102%; with OVCAR-4 ovarian it was 107%; with SK-OV-3 ovarian, 102%. In addition, the growth in the test with IGROV1 ovarian is 108%; in the test with HS 578T breast, 102%; in the test with BT-549 breast, 125%; with MDA-MB-435 melanoma, 98.6%; in the test with SW-620 colon it was 103%; in the test with MCF7 breast, 87%. The growth in the test on HCT-116 colon was 89.3%; in the test with HCC-2998 colon it was 113%; with KM12 colon, 103%.
Turning to `CC1(C)C=Cc2cc(/C(N)=N/C(N)=N/c3nc4ccccc4s3)ccc2O1`, the growth with SR leukemia was 6.81% (active); in the test with RPMI-8226 leukemia, 80.2%; in the test on OVCAR-8 ovarian, 76.5%; in the test with OVCAR-5 ovarian, 95.9%; in the test on SK-OV-3 ovarian it was 124%; in the test with IGROV1 ovarian, 52.5%. In addition, the growth in the test with OVCAR-3 ovarian is 103%; in the test with HS 578T breast it was 101%; in the test on NCI/ADR-RES ovarian, 81.7%; in the test on T-47D breast, 77.6%; in the test on BT-549 breast, 86.1%; with MDA-MB-435 melanoma, 99.3%. Moreover, the growth was 102% in the test with SW-620 colon; 67.2% in the test with MCF7 breast; 59.2% in the test with HCT-116 colon; 109% in the test on HCC-2998 colon; 61.5% in the test on KM12 colon.
Take `CCOc1cccc(/C(N)=N/C(N)=N/c2nc3ccccc3s2)c1`: the growth with SR leukemia is 6.28% (active); with RPMI-8226 leukemia, 77.3%; in the test with OVCAR-8 ovarian, 68.8%; in the test on OVCAR-5 ovarian, 98.8%; in the test with SK-OV-3 ovarian, 132%; in the test on IGROV1 ovarian it was 56%. Besides, the growth with OVCAR-3 ovarian was 104%; with HS 578T breast, 96.3%; in the test with NCI/ADR-RES ovarian, 49.7%; with T-47D breast, 73.1%; in the test with BT-549 breast, 102%; with MDA-MB-435 melanoma it was 99.9%. For the same compound, the growth in the test on SW-620 colon is 102%; in the test with MCF7 breast, 72.6%; with HCT-116 colon it was 72.3%; in the test on HCC-2998 colon, 111%; in the test on KM12 colon, 46.4%.
Turning to `CN1CCN(c2ccc(Nc3nc(NCCNS(=O)(=O)c4ccc(Cl)cc4)c4sccc4n3)cc2)CC1`, the growth in the test on SR leukemia is 22.7%; in the test on RPMI-8226 leukemia, 80.8%; in the test on OVCAR-8 ovarian it was 101%; with OVCAR-5 ovarian it was 98.7%; in the test on SK-OV-3 ovarian it was 121%; in the test on IGROV1 ovarian, 92.9%. Besides, the growth in the test on HS 578T breast is 81.2%; in the test with NCI/ADR-RES ovarian it was 100%; in the test with T-47D breast, 84.3%; in the test on BT-549 breast, 111%; in the test on MDA-MB-435 melanoma, 95.4%; with SW-620 colon it was 94.7%. Besides, the growth in the test with MCF7 breast was 83.2%; with HCT-116 colon it was 58.5%; in the test with HCC-2998 colon, 108%; in the test with KM12 colon, 93.7%.
Turning to `CC1(C)CC[C@]2(C(=O)NCCCCCCN(CCCN)CCCN)CC[C@]3(C)C(=CC[C@@H]4[C@@]5(C)CC[C@H](O)C(C)(C)[C@@H]5CC[C@]43C)[C@@H]2C1`, the growth in the test on SR leukemia is 87.2%; in the test with RPMI-8226 leukemia it was 100%; in the test on OVCAR-8 ovarian it was 99%; in the test on OVCAR-5 ovarian, 96.8%; in the test with SK-OV-3 ovarian, 114%; in the test on IGROV1 ovarian, 101%. The growth in the test with OVCAR-3 ovarian was 106%; with HS 578T breast, 110%; in the test with NCI/ADR-RES ovarian, 98.8%; in the test with T-47D breast, 98.6%; in the test on BT-549 breast it was 102%; in the test on MDA-MB-435 melanoma, 105%. Further, the growth was 107% in the test on SW-620 colon; 93.4% with MCF7 breast; 99.2% in the test on HCT-116 colon; 103% in the test on HCC-2998 colon; 102% in the test on KM12 colon.
Turning to `Cc1ccc(NC(=O)/C=C/c2ccc(OCCCOc3ccc4c(C)cc(=O)oc4c3)cc2)cc1`, the growth is 70.2% in the test on SR leukemia; 90.1% in the test with RPMI-8226 leukemia; 52.3% in the test with OVCAR-8 ovarian; 91.6% with OVCAR-5 ovarian; 79.8% with SK-OV-3 ovarian; 73.3% with IGROV1 ovarian. Besides, the growth in the test with HS 578T breast is 40%; in the test on NCI/ADR-RES ovarian, 52.5%; in the test with T-47D breast, 70.3%; with BT-549 breast it was 98.7%; in the test with MDA-MB-435 melanoma it was 77.1%; in the test on SW-620 colon, 83.5%. Moreover, the growth was 73.4% in the test on MCF7 breast, 78.9% in the test with HCT-116 colon, 80.5% with HCC-2998 colon and 84.8% in the test with KM12 colon.
